Laboratory results published in PubChem BioAssay (NCI).
The panel holds about 83,000 compounds, 20% with a hit somewhere; the sample as a whole holds those more often.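 For each line, cells grew in 96-well plates with the test compound present at a single concentration for 48 hours.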 Unmarked numbers belong to inactive results. Activity calls are given as the source filed them. The calls were made as follows: active = growth percent below 10; inactive = the rest.

Columns and labels:
Experiment in all cases: NCI-60 one-dose screen, 48 h (100 = growth as untreated, 0 = no growth, -100 = all killed)
Settings in all cases: 10 µM
T-47D breast = tested on: T-47D breast
BT-549 breast = tested on: BT-549 breast
MDA-MB-435 melanoma = tested on: MDA-MB-435 melanoma
SW-620 colon = tested on: SW-620 colon
MCF7 breast = tested on: MCF7 breast
HCT-116 colon = tested on: HCT-116 colon
HCC-2998 colon = tested on: HCC-2998 colon
KM12 colon = tested on: KM12 colon
MDA-MB-468 breast = tested on: MDA-MB-468 breast

Row | Compound | growth (T-47D breast) | growth (BT-549 breast) | growth (MDA-MB-435 melanoma) | growth (SW-620 colon) | growth (MCF7 breast) | growth (HCT-116 colon) | growth (HCC-2998 colon) | growth (KM12 colon) | growth (MDA-MB-468 breast)
1 | Cc1cc2c(c(O)c1Br)-c1ncoc1C(=O)[C@]1(C)CC[C@H](C(C)C)[C@H]21 | 20.6% | -24.6% (active) | 5.72% (active) | 22.8% | 10.1% | 31.1% | 38.2% | 20% | 20.3%
2 | COc1cccc2nc(Nc3cccc(NC(=O)c4ccc(CN5CCCN(C)CC5)c(C(F)(F)F)c4)c3)ccc12 | -55.9% (active) | -92.5% (active) | -100% (active) | -97.5% (active) | -90% (active) | -64.7% (active) | -96.6% (active) | -63.9% (active) | -87.9% (active)
3 | O=C(NO)c1ccc(CNC(=O)[C@H]2Cc3c([nH]c4ccccc34)[C@H](c3ccccc3)N2)cc1 | -17.7% (active) | 55.4% | 5.21% (active) | -43.7% (active) | 14.4% | 10.1% | 16.9% | 31.1% | -6.19% (active)
4 | O=C(Cn1cc(CSc2nnc3oc4ccccc4n23)nn1)Nc1cccc(Cl)c1 | 45.2% | 83.1% | 74.4% | 103% | 49% | 71.8% | 84.7% | 70.6% | 37.7%
5 | Cc1ccc(C(=O)CSc2nnc(-c3c[nH]c4ccccc34)n2-c2ccccc2)cc1 | 46.7% | 22.4% | 38.6% | 19% | 12.5% | 7.68% (active) | 66.4% | 51% | 48%
6 | OCc1[nH]nc2cc(Nc3ncc4ccc(Br)c(OC5CCC(O)CC5)c4n3)ccc12 (stereo unspecified) | 2.7% (active) | -42.5% (active) | -15.7% (active) | -18.6% (active) | -74.7% (active) | 6.59% (active) | -49% (active) | 2.85% (active) | -87.8% (active)
7 | O=C(c1ccc(O)cc1)C1[C@H](c2ccc(Br)cc2)[C@@H](c2ccccc2)NC12C(=O)Nc1ccccc12 (stereo partly specified) | 38.4% | 116% | 13.4% | 26.2% | 8.43% (active) | 17.3% | -34.8% (active) | 1.31% (active) | 0.478% (active)
8 | COc1ccc2cc([C@H](C)C(=O)NCc3ccccc3)ccc2c1 | 41.5% | 42.8% | -13.2% (active) | 29.3% | 22.5% | 37% | 50.7% | 39.1% | -20.3% (active)
9 | O=C1Nc2cc(-c3ccc(NC(=O)c4cccc([N+](=O)[O-])c4)cc3)ccc2/C1=C/c1ccc[nH]1 | 27.5% | 120% | 105% | 79.8% | 2.65% (active) | 103% | 62.2% | 14.5% | -10.9% (active)
10 | CN(C(=O)c1ccc(C(F)(F)F)cc1C(F)(F)F)c1sc2c(c1C#N)CCC(=O)C2 | 1.04% (active) | 20.8% | 101% | 18.9% | 85.8% | 25.2% | 94.4% | 74.3% | 51.9%
11 | COc1cnc2c(c1)C(=O)c1c-2n(CCCNCCO)c(=O)c2cc(OC)c(OC)cc12 | 10.1% | 40.7% | 49.7% | 38.4% | 5.82% (active) | 1.67% (active) | 30.3% | 54.5% | -48.8% (active)
12 | COc1ccccc1[C@H]1C(C(=O)c2ccc(Cl)cc2)C2(N[C@@H]1c1ccccc1)C(=O)Nc1ccc(Cl)cc12 (stereo partly specified) | 5.84% (active) | -1.27% (active) | -44.4% (active) | 6.3% (active) | -4.87% (active) | 10.1% | -18.8% (active) | 9.71% (active) | -43.9% (active)
13 | CO[C@@H]1CSSC1Cn1nc(-c2ccc(Oc3ccccc3)cc2)c2c(N)ncnc21 (stereo partly specified) | 7.37% (active) | 35.5% | -72.1% (active) | 29.1% | 16.5% | 9.66% (active) | 47.5% | 38% | -12.9% (active)
14 | CO[C@H]1CSS[C@@H]1Cn1nc(-c2ccc(Oc3ccccc3)cc2)c2c(N)ncnc21 | 2.61% (active) | 4.49% (active) | -46.5% (active) | 66.4% | 10.2% | 7.35% (active) | 14% | 17.5% | -21.2% (active)
15 | O=S(=O)(c1ccc(Cl)cc1)c1nc(-c2ccccc2)oc1S(=O)(=O)c1ccc(Cl)cc1 | 78.8% | 142% | 82.3% | 46.8% | 36.3% | 58.9% | 95.8% | 93.2% | 76%
16 | CC(=O)NS(=O)(=O)c1ccc(NC(=O)CSC2=NC(c3ccccc3)C(C(C)=O)=C(C)N2)cc1 (stereo unspecified) | 99.7% | 116% | 104% | 106% | 95.2% | 102% | 108% | 104% | 110%
17 | Cc1cccc2cc(-c3cc(-c4ccccc4)nc(=S)[nH]3)c(Cl)nc12 | 72.9% | 53.1% | -6.63% (active) | 92% | 68.3% | 83.3% | 93.1% | 91.4% | 90.6%
18 | COc1ccc(C2NC(=S)NC(C)=C2C(=O)OC(C)C)cc1OC (stereo unspecified) | 91.1% | 103% | 104% | 103% | 108% | 99.3% | 114% | 103% | 98.9%
19 | C=C1CCC2C3(C)COC(c4cc(F)cc(F)c4)OC3CCC2(C)C1C/C=C1/C(=O)OCC1O (stereo unspecified) | -50.1% (active) | -81.1% (active) | -64.2% (active) | -61.9% (active) | -45.8% (active) | -69.2% (active) | -79.9% (active) | -77.9% (active) | -58.2% (active)
20 | COc1ccc2nc(Nc3cccc(NC(=O)c4ccc(CN5CCN(C)CC5)c(C(F)(F)F)c4)c3)ccc2c1 | -25.9% (active) | -45.8% (active) | -96% (active) | -89.7% (active) | -97.1% (active) | -15.3% (active) | -99.4% (active) | -68.1% (active) | -97.1% (active)
21 | O=C(c1ccccc1)n1ccc(-c2cc3cc(Br)ccc3oc2=O)n1 | 1.35% (active) | 39.2% | 48.9% | 45.8% | -8.53% (active) | 16% | 17% | 27.9% | -25.9% (active)
22 | NC1=NC(c2ccccc2Cl)N=C(Nc2nn[nH]n2)N1 (stereo unspecified) | 99.1% | 107% | 102% | 106% | 93.3% | 103% | 104% | 100% | 103%
23 | N#Cc1c(NC(=O)c2ccc(C(F)(F)F)c(Cl)c2)sc2c1CCC(=O)C2 | -53% (active) | -82.1% (active) | -68.4% (active) | -56.8% (active) | -3.57% (active) | -44.9% (active) | -74.4% (active) | -28.4% (active) | -71.2% (active)
24 | N#Cc1ccc(-c2nn(-c3ccc(C(=O)O)cc3)cc2CNc2ccc(Cl)cc2)cc1 | 74.3% | 62.6% | 89.7% | 87.2% | 70.8% | 53.8% | 89.4% | 67% | 116%
25 | Cc1ccc(/C=C/C(=O)c2ccc(S(=O)(=O)NCCNc3nc(Nc4ccc(F)cc4)nc(N(C)C)n3)cc2)cc1 | 24.8% | 64.6% | -23% (active) | -8.7% (active) | -55.8% (active) | -51.7% (active) | -11.9% (active) | -53.8% (active) | -2.81% (active)
26 | CN1CCN(Cc2ccc(C(=O)Nc3cccc(Nc4ccc5c(O)cccc5n4)c3)cc2C(F)(F)F)CC1 | -36.8% (active) | -58.4% (active) | -91.6% (active) | -84% (active) | -67.1% (active) | -43.9% (active) | -93.2% (active) | -76.7% (active) | -92.7% (active)
27 | O=c1c2ccccc2nc(COc2ccccc2)n1/N=C/c1ccc(N2CCOCC2)cc1 | 92.9% | 76.8% | 99.3% | 97.6% | 77.6% | 52.5% | 99.2% | 90.7% | 117%
28 | O=C1c2ccccc2C(=O)c2c1c(C(=O)c1ccc(Cl)cc1)n1c2ccc2c3ccccc3ccc21 | 104% | 119% | 114% | 101% | 93% | 104% | 116% | 103% | 112%
29 | N#Cc1ccc(-c2nn(-c3ccc(C(=O)O)cc3)cc2CNc2cc(Cl)cc(C(F)(F)F)c2)cc1 | 8.34% (active) | -22.5% (active) | 9.7% (active) | 21.2% | 5.75% (active) | -2.71% (active) | -27.7% (active) | 4.92% (active) | -13.7% (active)
